Results published in PubChem BioAssay AID485281 (National Center for Advancing Translational Sciences (NCATS), 2010).
Screen size: about 350,000 compounds; about 260 (0.074%) were called active. Entries that show only a call come without a potency. Another 8% or so got no clear call; they are omitted. Calls come from the whole dose curve; as a rule, active = well fitted inhibition curve with a large enough effect; inconclusive = small, poorly fitted or top-dose-only effect; inactive = no such curve, though single readings can be large or run the other way. The sample as a whole holds a higher share of actives than the screen did.

Target: Ferritin light chain (Equus caballus) (UniProt P02791)
Sequence (P02791 2-175 limits assumed): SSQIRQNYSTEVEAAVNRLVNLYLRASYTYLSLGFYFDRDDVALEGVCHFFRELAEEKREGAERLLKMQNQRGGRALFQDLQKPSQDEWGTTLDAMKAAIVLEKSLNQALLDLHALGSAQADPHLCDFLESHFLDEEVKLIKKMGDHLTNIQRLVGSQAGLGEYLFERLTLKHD
Assay: qHTS Assay for Identification of Novel General Anesthetics; note: nearly all actives have a fitted effect of over 20% in size
Settings: apoferritin/1-aminoanthracene competitive binding, fluorescence; series mostly up to 77.5 µM
Source text: Source: NIH Chemical Genomics Center [NCGC]
Assay Submitter: Roderic Eckenhoff, University of Pennsylvania
Screening Center PI: Christopher P. Austin, NIH
Probe Development: NIH Chemical Genomics Center [NCGC]
Anesthetic development has remained a largely empirical process. There are growing concerns about the cognitive effects of known general anesthetics and acceleration of the onset of neurodegenerative disease. The compounds' toxicity and multiple specific binding targets in the mammalian brain [4] has made them less attractive as drug leads. In this assay, a GABAergic mimetic model system, apoferritin and a profluorescent 1-aminoanthracene ligand (1-AMA), was used to construct a competitive binding assay for identification of novel general anesthetics. The assay was validated for 1-AMA using other known anesthetics, such as isoflurane (CID:3763) and propofol (CID: 4943), [6].
[1] S.L. Bianchi, T. Tran, C. Liu, S. Lin, Y. Li, J.M. Keller, R.G. Eckenhoff, and M.F. Eckenhoff, Brain and behavior changes in 12-month-old Tg2576 and nontransgenic mice exposed to anesthetics. Neurobiol Aging 29 (2008) 1002-10.
[2] Z. Xie, Y. Dong, U. Maeda, R.D. Moir, W. Xia, D.J. Culley, G. Crosby, and R.E. Tanzi, The inhalation anesthetic isoflurane induces a vicious cycle of apoptosis and amyloid beta-protein accumulation. J Neurosci 27 (2007) 1247-54.
[3] P. Honegger, and J.M. Matthieu, Selective toxicity of the general anesthetic propofol for GABAergic neurons in rat brain cell cultures.
[4] M.F. Eckenhoff, K. Chan, and R.G. Eckenhoff, Multiple specific binding targets for inhaled anesthetics in the mammalian brain. J Pharmacol Exp Ther 300 (2002) 172-9.
[5] C.A. Butts, J. Xi, G. Brannigan, A.A. Saad, S.P. Venkatachalan, R.A. Pearce, M.L. Klein, R.G. Eckenhoff, and I.J. Dmochowski, Identification of a fluorescent general anesthetic, 1-aminoanthracene. Proc Natl Acad Sci U S A 106 (2009) 6501-6.
[6] W.A. Lea, J. Xi, A. Jadhav, L. Lu, C.P. Austin, A. Simeonov, and R.G. Eckenhoff, A high-throughput approach for identification of novel general anesthetics. PLoS One 4 (2009) e7150.
Three uL of reagents (free 1-AMA (50% saturated solution of 1-aminoanthracene
in PBS) in columns 3, 4 as negative control and 1-AMA/apoferritin mixture (10 uM horse-spleen apoferritin in 50% saturated 1-aminoanthracene in PBS) in columns 1, 2, 5-48) was dispensed into 1536-well Greiner black assay plates. Compounds (23 nL) were transferred via Kalypsys pintool equipped with 1,536-pin array (10 nL slotted pins, V&P Scientific, San Diego, CA). Titration of the positive control, propofol, were delivered via pin transfer from separate control plates to the 2nd column of each assay plate. The starting concentration of the control, dissolved in DMSO, was at 160 mM, followed by two-fold dilution points in duplicate, for a total of 16 concentrations. The plates were incubated for 10 min at room temperature, and then read on an EnVision HTS multilabel reader (Perkin-Elmer, Waltham, MA) (end point read, 3 min/plate) using Fura2 BFP excitation filter (380 nm, bandwidth 10 nm) and fluorescein emission filter (535 nm, bandwidth 25 nm) set. A LANCE/DELFIA dichroic mirror with a cutoff wavelength at 400 nm was used to maximize signal accuracy and strength. Vehicle-only plates, with DMSO being pin-transferred to the entire column 5-48 compound area, were inserted uniformly at the beginning and the end of each library in order to monitor for and record any shifts in the background. Activity was computed as the normalized fluorescence response relative to free 1-AMA and 1-AMA/apoferritin complex values. Concentration-effect relationships were derived by using curve fitting algorithms developed in-house (http://ncgc.nih.gov/pub/openhts/). A four parameter Hill equation was fitted to the concentration-response data by minimizing the residual error between the modeled and observed responses.
Potency is the fitted concentration of half-maximal effect.

SMILES | Potency
COC(=O)CSc1ccc2nnc(CCNS(=O)(=O)c3ccc(C)cc3)n2n1 | inactive
CCOC(=O)C1CCN(c2csc3ccc(C)cc3c2=O)CC1 | inactive
Cc1cccc(C(=O)Nc2ccc(S(=O)(=O)N3CCCCC3c3cccnc3)cc2)c1 (centres undefined) | inactive
COc1ccc(Nc2cc(C(=O)NCCCN(C)c3ccccc3)c3ccccc3n2)c(OC)c1 | inactive
COc1ccccc1N1CCN(CCCNC(=O)c2cnn(-c3ccccc3Cl)c2C2CCN(C(=O)OC(C)(C)C)CC2)CC1 | inactive
COc1ccc(-c2noc(-c3ccc(N4CCN(c5ccccc5)CC4)c([N+](=O)[O-])c3)n2)cc1OC | inactive
O=C(NCCNc1ccccc1[N+](=O)[O-])c1ccccc1F | inactive
Cc1ccc(-c2nnc(SCC(=O)NCc3ccccc3)nc2-c2ccc(C)cc2)cc1 | inactive
Cc1cccc(NC(=O)C2CCN(S(=O)(=O)c3c(C)noc3/C=C/c3ccco3)CC2)c1 | inactive
O=C(O)c1ccccc1-c1ccccc1C(=O)NCCc1ccccc1 | inactive
O=C(CSc1nc(-c2cccc(F)c2)[nH]c1-c1ccccc1)Nc1ccc2c(c1)OCO2 | inactive
Cc1cccc2nc(-c3ccc(Cl)s3)c(Nc3ccc4c(c3)OCCO4)n12 | inactive
CCC(=O)N1CCc2cc(S(=O)(=O)NC(C(=O)NCCc3ccc(C)cc3)C(C)C)ccc21 (centres undefined) | inactive
CN(C(=O)CSc1nc2ccccc2n1Cc1ccccc1C#N)c1ccccc1 | inactive
COc1ccc(-n2ccn(CC(=O)Nc3ccc(C)c(C)c3)c(=O)c2=O)cc1OC | inactive
CCN(CC)S(=O)(=O)c1nnc(NC(=O)COc2ccccc2Cl)s1 | inactive
CC(Nc1ccc(-c2nc(-c3ccco3)no2)cc1[N+](=O)[O-])c1ccccc1 (centres undefined) | inactive
Cc1ccc(-c2nc(SCc3ccc(Br)cc3)n3[nH]c(=O)cc3n2)cc1 | inactive
COc1cc(OC)c(NC(=O)N2CC3CCCN3c3ccccc32)cc1Cl (centres undefined) | inactive
COc1ccc(Nc2ncc3c(n2)CCN(C(=O)OC(C)(C)C)C3)cc1 | inactive
O=[N+]([O-])c1ccccc1NCc1ccc(Cl)cc1 | 8.91 µM (active)
CCCCN(CC)C(=O)c1c[nH]c2ccc(S(=O)(=O)Nc3cccc(OC)c3)cc2c1=O | inactive
O=C(NCc1ccc(F)cc1)c1ccc(Cn2c(SCc3ccc(F)cc3)nc3cccnc32)cc1 | inactive
O=C(NCC(c1cccnc1)N1CCc2ccccc21)c1cccc(C(F)(F)F)c1 (centres undefined) | inactive
CCOC(=O)CN1C(C(=O)c2ccccc2)=C(OC(=O)C(C)(C)C)c2ccccc2S1(=O)=O | inactive

SMILES | Potency
Cc1ccc(CN2CCc3nc(N4CCN(C)CC4)ncc3C2)cc1 | inactive
CCCCc1nn2c(=O)cc(COC(=O)c3ccc(NC(=O)c4ccccc4C)cc3)nc2s1 | inactive
COc1cc2nc(SCc3ccc(F)cc3)n3nc(CCn4c(C)nc5ccccc54)nc3c2cc1OC | inactive
O=C1CCCc2cc(S(=O)(=O)N3CCCC(C(=O)NCc4ccccc4)C3)ccc2N1 (centres undefined) | inactive
CCOc1ccccc1C(=O)Nc1ccc2c(c1)N(C)C(=O)c1ccccc1S2 | inactive
CCCCCCSc1nsc(N)n1 | 8.91 µM (active)
NC(=O)Nc1ccccc1C(=O)NCCc1ccccc1 | inactive
CCOC(=O)c1ccc(CN(Cc2ccccc2)S(=O)(=O)c2ccc(Cl)cc2)cc1 | inactive
CCOc1ccc(C(=O)/C=C/c2cn(CC(O)CN3CCCCCC3)c3ccccc23)cc1 (centres undefined) | inactive
CCOCCc1nn2c(=O)cc(COC(=O)CNC(=O)c3ccc(C(C)(C)C)cc3)nc2s1 | inactive
CCOC(=O)c1cnc2c(C)cc(C)cc2c1Nc1ccc(N2CCOCC2)cc1 | inactive
Cc1cc(F)ccc1NC1(c2ccccc2)C(=O)c2ccccc2C1=O | inactive
Cc1nn(C(C)C(=O)NCCc2ccccc2)c(=O)c2c1sc1ccccc12 (centres undefined) | inactive
COc1ccc(C)cc1NC(=O)COCc1cc(-c2cccs2)on1 | inactive
Cc1nc2nc(NCc3cccc(Br)c3)[nH]n2c(=O)c1Cc1ccccc1 | inactive
CCOC(=O)c1ccc(NC(=O)c2c(NCc3cccs3)sc3c2CCCC3)cc1 | inactive
COc1ccc(-c2cccc(NS(=O)(=O)c3cc(C)c(OC)c(C)c3C)c2)nn1 | inactive
CCOc1ccc(NC(=O)CCc2c(C)nn(-c3ccc(N4CCCC4)nn3)c2C)cc1 | inactive
Cc1cccc(N2CCN(c3ccc(C(=O)O)cc3NC(=O)c3ccccc3F)CC2C)c1 (centres undefined) | inactive
Cc1ccc(-n2ncc3c(NCCCn4ccnc4)ncnc32)cc1Cl | inactive
CCN(CCCNC(=O)c1ccc(Sc2ccc(C)cc2)c(NC(C)=O)c1)c1cccc(C)c1 | inactive
Cc1c(NC(=S)NCc2ccc(F)cc2)cccc1[N+](=O)[O-] | inactive
Cc1ccccc1CNC(=O)C(=O)NCC(c1cccs1)S(=O)(=O)c1cccs1 (centres undefined) | inactive
COc1ccc(C2C(=O)N(C3CCCCC3)CC(=O)N2Cc2ccccc2Cl)cc1OC (centres undefined) | inactive
